Experiment [1] is described as follows: NCI Yeast Anticancer Drug Screen. Data for the rad50 strain (AID 155).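 Also: 0% = growth of vehicle-only cultures of the same strain.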 To be noted: S. cerevisiae rad50 strain growth inhibition, stronger effect = higher value. In a few lines:
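Compounds were tested on a yeast strain with an engineered DNA damage repair alteration; the reported value is growth inhibition normalised to vehicle treatment.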

Experiment [2] in a line: NCI Yeast Anticancer Drug Screen. Data for the mec2-1 strain (AID 157). Conditions: S. cerevisiae mec2-1 strain, stronger effect = higher value. The method in brief:
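Vehicle-treated cultures served as reference for growth inhibition of compound-exposed mec2-1 yeast.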

Experiment [3] in a line: NCI Yeast Anticancer Drug Screen. Data for the sgs1 mgt1 strain (AID 161).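 Also: 0% = growth of cultures given vehicle only.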 To be noted: S. cerevisiae sgs1 mgt1 strain, stronger effect = higher value. In a few lines:
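Mutant yeast exposed to compound; growth scored against vehicle-only wells.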

Experiment [4] is described as follows: NCI Yeast Anticancer Drug Screen. Data for the cln2 rad14 strain (AID 165).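 Also: 0% = growth equal to vehicle treated cultures.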 To be noted: S. cerevisiae cln2 rad14 strain, stronger effect = higher value. In a few lines:
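Each compound was tested on cln2 rad14 yeast. Inhibition of growth was calculated against vehicle-exposed controls.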

Experiment [5] is described as follows: NCI Yeast Anticancer Drug Screen. Data for the bub3 strain (AID 167). Conditions: S. cerevisiae bub3 mutant strain, stronger effect = higher value. In a few lines: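 Growth of a checkpoint-deficient yeast mutant is measured after compound exposure. Values represent inhibition relative to vehicle.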
Experiment [6] is described as follows: NCI Yeast Anticancer Drug Screen. Data for the mlh1 rad18 strain (AID 175). Conditions: S. cerevisiae mlh1 rad18 strain growth inhibition, stronger effect = higher value. In a few lines: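 Vehicle-treated cultures served as the reference for growth inhibition in a yeast strain carrying DNA damage repair alterations exposed to each compound.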
Where [7] appears, read: at 5.0 µM (retest, dose inferred, filed as 0.5).
Setting [8] is: at 50.0 µM (retest, dose inferred, filed as 5.0).

Compounds without any hit were thinned out: in the full panel of roughly 79,000, 15% have a hit. Values without a mark were called inactive. Activity calls are given as the source filed them. Rule as the data show it: active = growth inhibition above about 70%; inactive = the rest.

`COc1ccc([N+](=O)[O-])cc1NC(=O)Nc1ccc(C(=O)OCC(C)C)cc1`: the growth inhibition in experiment [1] (setting [7]) was 11%; in experiment [1] (setting [8]) it was 36%; in experiment [1] (at 50.0 µM), 48.8%; in experiment [2] (setting [7]), 3%; in experiment [2] (setting [8]), 53%; in experiment [2] (at 50.0 µM), 70.2% (active). For the same compound, the growth inhibition in experiment [3] (setting [7]) is 3%; in experiment [3] (setting [8]) it was 48%; in experiment [3] (at 50.0 µM), 68.2%; in experiment [4] (setting [7]), -10%; in experiment [4] (setting [8]) it was 56%; in experiment [4] (at 50.0 µM), 57%. Besides, the growth inhibition is -5% in experiment [5] (setting [7]); 47% in experiment [5] (setting [8]); 45.3% in experiment [5] (at 50.0 µM); 13% in experiment [6] (setting [7]); 3% in experiment [6] (setting [8]); 74.9% (active) in experiment [6] (at 50.0 µM).

On to `O=C1CSC(Cc2nc3ccccc3[nH]2)=N1`, for which the growth inhibition in experiment [1] (setting [7]) was 30%; in experiment [1] (setting [8]), 79% (active); in experiment [1] (at 50.0 µM), 76.7% (active); in experiment [2] (setting [7]) it was 26%; in experiment [2] (setting [8]) it was 79% (active); in experiment [2] (at 50.0 µM), 79.5% (active). The growth inhibition in experiment [3] (setting [7]) is 44%; in experiment [3] (setting [8]), 87% (active); in experiment [3] (at 50.0 µM), 73% (active); in experiment [4] (setting [7]), 36%; in experiment [4] (setting [8]), 55%; in experiment [4] (at 50.0 µM), 69%. The growth inhibition in experiment [5] (setting [7]) is 22%; in experiment [5] (setting [8]) it was 71% (active); in experiment [5] (at 50.0 µM) it was 77.8% (active); in experiment [6] (setting [7]), 48%; in experiment [6] (setting [8]), 90% (active); in experiment [6] (at 50.0 µM), 74.9% (active).

In the case of `COc1ccc(OCC(O)CN2CCN(c3cccc(Cl)c3)CC2)cc1` (stereo not given), the growth inhibition in experiment [1] (setting [7]) is -2%; in experiment [1] (setting [8]), -3%; in experiment [1] (at 50.0 µM), 72.5% (active); in experiment [2] (setting [7]), 15%; in experiment [2] (setting [8]), 28%; in experiment [2] (at 50.0 µM), 37.6%. The growth inhibition is 1% in experiment [3] (setting [7]); 23% in experiment [3] (setting [8]); 95.5% (active) in experiment [3] (at 50.0 µM); -6% in experiment [4] (setting [7]); -7% in experiment [4] (setting [8]); 33.6% in experiment [4] (at 50.0 µM). Besides, the growth inhibition in experiment [5] (setting [7]) was -4%; in experiment [5] (setting [8]) it was 8%; in experiment [5] (at 50.0 µM), 42.6%; in experiment [6] (setting [7]), 20%; in experiment [6] (setting [8]) it was 31%; in experiment [6] (at 50.0 µM), 69.9%.

On to `O=C1CSC(=S)N1/N=C/c1ccc(Cl)c([N+](=O)[O-])c1`, for which the growth inhibition is 28% in experiment [1] (setting [7]); 86% (active) in experiment [1] (setting [8]); 63.8% in experiment [1] (at 50.0 µM); 0% in experiment [2] (setting [7]); 40% in experiment [2] (setting [8]); 52.1% in experiment [2] (at 50.0 µM). The growth inhibition in experiment [3] (setting [7]) was 2%; in experiment [3] (setting [8]) it was 77% (active); in experiment [3] (at 50.0 µM), 27.4%; in experiment [4] (setting [7]) it was -16%; in experiment [4] (setting [8]), 40%; in experiment [4] (at 50.0 µM) it was -37.7%. In addition, the growth inhibition was -8% in experiment [5] (setting [7]); 46% in experiment [5] (setting [8]); 57.9% in experiment [5] (at 50.0 µM); 2% in experiment [6] (setting [7]); 91% (active) in experiment [6] (setting [8]); 61.2% in experiment [6] (at 50.0 µM).

With `Clc1ccc2nc3ccccc3nc2c1`, the growth inhibition in experiment [1] (setting [7]) is -31%; in experiment [1] (setting [8]) it was 96% (active); in experiment [1] (at 50.0 µM), 94.7% (active); in experiment [2] (setting [7]) it was 26%; in experiment [2] (setting [8]), 67%; in experiment [2] (at 50.0 µM), 86.8% (active). In addition, the growth inhibition was -5% in experiment [3] (setting [7]); 81% (active) in experiment [3] (setting [8]); 79.6% (active) in experiment [3] (at 50.0 µM); -9% in experiment [4] (setting [7]); 79% (active) in experiment [4] (setting [8]); 80.7% (active) in experiment [4] (at 50.0 µM). The growth inhibition was 21% in experiment [5] (setting [7]); 78% (active) in experiment [5] (setting [8]); 92.3% (active) in experiment [5] (at 50.0 µM); -4% in experiment [6] (setting [7]); 94% (active) in experiment [6] (setting [8]); 93.8% (active) in experiment [6] (at 50.0 µM).
